Test [1] can be described thus: compound effects on lung adenocarcinoma cell viability – A549, calcein-AM fluorescence, 48 h, basal, profiling panel (AID 1162). Also: test concentration not given here. The note with it: higher = more signal.
Test [2] in a line: compound effects on differentiated 3T3-L1 adipocyte viability – cell-based, 3T3-L1 adipocytes, calcein-AM fluorescence, 48 h, basal, profiling panel (AID 1163). Also: test concentration not given here. The note with it: 3T3-L1 adipocytes viability, higher = more signal.
Test [3] can be described thus: compound effects on hepatocellular carcinoma cell viability – HepG2, calcein-AM fluorescence, 48 h, basal, profiling panel (AID 1164). Also: test concentration not given here. As to conditions: higher = more signal.
Test [4] is described as follows: compound effects on multiple myeloma cell viability – MM1S, calcein-AM fluorescence, 48 h, basal, profiling panel (AID 1165).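 Also: viability of MM1S multiple myeloma cells under basal unstimulated conditions; test concentration not given here.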 The note with it: higher = more signal.
A short description of test [5]: calcein-AM signal in unstimulated myeloma cells – cell-based, calcein-AM fluorescence, 48 h, PK04 Diversity Set, profiling panel (AID 1166).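 Also: cells grown under basal conditions without added stimulus; test concentration not given here.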 As to conditions: RPMI8226 myeloma viability, higher = more signal.
Test [6] in a line: JC-1 mitochondrial signal, unstimulated HepG2 cells – cell-based, JC-1 fluorescence, 24 h, 100 nL compound, profiling panel (AID 1167). Also: test concentration not given here. The note with it: HepG2 mitochondrial potential, higher = more signal.
A short description of test [7]: JC-1 mitochondrial signal, unstimulated adipocytes – cell-based, JC-1 fluorescence, 3T3-L1 adipocytes, 24 h, 100 nL compound, profiling panel (AID 1168). Also: test concentration not given here. As to conditions: JC-1 mitochondrial fluorescence, higher = more signal, called active from +8 up or from −8 down.
Test [8] is described as follows: JC-1 mitochondrial signal, unstimulated myeloma cells – cell-based, JC-1 fluorescence, RPMI8226, 24 h, 100 nL compound, profiling panel (AID 1169). Also: test concentration not given here. As to conditions: JC-1 mitochondrial potential fluorescence, higher = more signal.
Test [9] can be described thus: JC-1 mitochondrial signal, unstimulated MM1S myeloma – cell-based, JC-1 fluorescence, 24 h, 100 nL compound, profiling panel (AID 1170). Also: test concentration not given here. The note with it: MM1S mitochondrial potential, higher = more signal.
The nature of test [10]: resazurin metabolic signal in A549 cells – cell-based, resazurin fluorescence, 24 h, PK04 Diversity Set, profiling panel (AID 1171). Also: test concentration not given here. The note with it: A549 viability, higher = more signal, called active from +8 up or from −8 down. Background: Resazurin is reduced to fluorescent resorufin, in cell work by metabolically active cells.
Test [11] in a line: resazurin metabolic signal in HepG2 cells – cell-based, resazurin fluorescence, 24 h, PK04 Diversity Set, profiling panel (AID 1172). Also: test concentration not given here. The note with it: HepG2 viability, higher = more signal.
Test [12] can be described thus: budding yeast growth changes without added modifier – OD600, strain BY4716, 24 h, basal condition, primary screen (AID 1173). As to conditions: S. cerevisiae BY4716 growth, OD600, 24 h; higher = more signal, called active from +8 up or from −8 down.
Test [13] is described as follows: viability profiling in MM1S myeloma cells – cell-based, resazurin fluorescence, basal, 24 h, PK04 Diversity Set, profiling panel (AID 1174). Also: test concentration not given here. As to conditions: higher = more signal, called active from +8 up or from −8 down.
In test [14] the target is Dihydroorotate dehydrogenase (quinone), mitochondrial (Plasmodium falciparum (isolate 3D7)) (UniProt Q08210). Kind of test: inhibition of P. falciparum DHODH – biochemical, C-terminal His tag, absorbance 600 nm, primary screen (AID 1175).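 Also: recombinant parasite enzyme with a five histidine tag at its C terminus; test concentration not given here.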 The note with it: PfDHODH enzyme, DCIP absorbance 600 nm; higher = more signal, called active from +8 up or from −8 down.
Sequence of Dihydroorotate dehydrogenase (quinone), mitochondrial (Plasmodium falciparum (isolate 3D7)) (Q08210 whole entry, looked up): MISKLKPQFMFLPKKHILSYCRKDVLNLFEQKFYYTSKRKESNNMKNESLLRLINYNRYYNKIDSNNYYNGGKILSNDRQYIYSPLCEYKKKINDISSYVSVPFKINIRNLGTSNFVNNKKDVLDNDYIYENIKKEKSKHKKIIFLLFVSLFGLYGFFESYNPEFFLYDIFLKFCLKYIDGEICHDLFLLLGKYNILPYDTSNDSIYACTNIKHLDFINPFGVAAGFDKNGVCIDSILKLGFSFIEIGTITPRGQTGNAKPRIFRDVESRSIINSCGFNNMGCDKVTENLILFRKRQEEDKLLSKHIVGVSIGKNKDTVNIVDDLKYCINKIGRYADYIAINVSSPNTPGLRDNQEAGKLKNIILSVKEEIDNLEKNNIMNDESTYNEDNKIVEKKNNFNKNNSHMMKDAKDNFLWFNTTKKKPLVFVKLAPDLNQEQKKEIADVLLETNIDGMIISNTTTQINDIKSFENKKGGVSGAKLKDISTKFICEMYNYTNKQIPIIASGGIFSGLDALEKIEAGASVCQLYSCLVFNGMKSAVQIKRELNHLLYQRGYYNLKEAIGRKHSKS
Test [15] is described as follows: inhibition of PAO1 biofilm formation – strain PAO1, LB-PBS medium, absorbance 600 nm, primary screen (AID 1176). Also: test concentration not given here. As to conditions: P. aeruginosa PAO1 growth/biofilm, A600, 12 h; higher = more signal.
Test [16] is described as follows: growth modulation of vineyard yeast isolate – strain RM11-1a, OD600, basal, 24 h, primary screen (AID 1177).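 Also: cultures grown under basal conditions with no added stressor; test concentration not given here.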 The note with it: S. cerevisiae RM11-1a growth, OD600, 24 h; higher = more signal, called active from +8 up or from −8 down.
Test [17] can be described thus: growth of efflux-deficient E. coli DRC39 – strain DRC39, OD650, 24 h, E. coli filamentation inducers, primary screen (AID 1178).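 Also: growth measured as culture turbidity by optical density at 650 nm; test concentration not given here.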 As to conditions: E. coli DRC39 acrAB, higher = more signal, called active from +8 up or from −8 down.
Test [18] in a line: growth of efflux-deficient E. coli DRC39 – strain DRC39, OD650, 48 h, E. coli filamentation inducers, primary screen (AID 1179).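 Also: screen aims at cell division blockers that make cells filament.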 As to conditions: E. coli DRC39 delta-acrAB growth, higher = more signal, called active from +8 up or from −8 down.
The nature of test [19]: viability profiling in RPMI8226 myeloma cells – cell-based, resazurin fluorescence, basal, 24 h, PK04 Diversity Set, profiling panel (AID 1180).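 Also: RPMI8826 multiple myeloma cell line at 5000 cells per well; test concentration not given here.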 As to conditions: higher = more signal.
For test [20], the target named is E3 ubiquitin-protein ligase XIAP (Homo sapiens) (UniProt P98170). The experiment in a line: small molecules binding XIAP protein – biophysical, small-molecule microarray, fluorescence 635 nm, primary screen (AID 1181).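 Also: score merges 667 nm emission and signal to noise over triplicate slides.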 As to conditions: higher = more signal.
Sequence of E3 ubiquitin-protein ligase XIAP (Homo sapiens) (P98170 whole entry, looked up): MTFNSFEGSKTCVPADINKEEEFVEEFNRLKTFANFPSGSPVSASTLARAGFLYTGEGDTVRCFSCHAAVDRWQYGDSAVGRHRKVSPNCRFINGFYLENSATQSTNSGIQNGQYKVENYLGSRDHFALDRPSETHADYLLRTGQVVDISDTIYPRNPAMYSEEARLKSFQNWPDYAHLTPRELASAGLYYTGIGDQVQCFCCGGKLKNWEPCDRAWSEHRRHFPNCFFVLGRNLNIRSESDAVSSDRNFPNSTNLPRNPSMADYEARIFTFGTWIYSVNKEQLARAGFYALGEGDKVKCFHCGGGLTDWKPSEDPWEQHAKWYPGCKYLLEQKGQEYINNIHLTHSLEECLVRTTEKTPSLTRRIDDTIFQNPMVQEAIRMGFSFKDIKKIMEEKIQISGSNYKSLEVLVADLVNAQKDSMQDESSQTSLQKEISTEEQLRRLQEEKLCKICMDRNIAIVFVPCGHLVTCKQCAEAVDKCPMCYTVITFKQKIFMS

The source made the active and inactive calls. Unless noted, no rule for the calls is given here.

Results on nine molecules are retold here after PubChem BioAssay.

`CCCCC(=C=CC[C@H](O)c1cccc(OCCO)c1)C[C@H](O)c1cc(Cl)cc(Cl)c1O`: the z-score was 0.827 in test [1]; -0.241 in test [2]; 0.358 in test [3]; -3.12 in [4]; -1.24 in [5]; 0.0773 in test [6]. The z-score in test [7] was 0.309 (inactive); in test [8], -0.00147; in test [9], -1.05; in test [10] it was 1.57 (inactive); in [11], 1.89; in test [12], -2.65 (inactive). The z-score in [13] was 0.356 (inactive); in test [15] it was 0.318 (inactive); in test [16], 0.275 (inactive); in test [17], 1.07 (inactive); in test [18], 0.923 (inactive); in test [19], 0.242. Further, the composite z-score is 0.189 (inactive) in test [14] and -0.206 in test [20].

Consider `C=C[C@@H](CO)NS(=O)(=O)c1ccc(Br)cc1`, for which the z-score in test [1] was 2.03; in [2] it was 0.935; in [3] it was 2.23; in [4], 0.855; in test [5], 1.05; in [6], 0.631. Besides, the z-score in [7] was 0.369 (inactive); in [8], 0.133; in [9], 0.993; in test [10] it was 2.35 (inactive); in [11], 1.4; in [12], -2.03 (inactive). Moreover, the z-score in test [13] is 1.16 (inactive); in test [15], 0.193 (inactive); in test [16], -2.19 (inactive); in test [17] it was 1.43 (inactive); in test [18], 1.16 (inactive); in [19], 0.867. For the same molecule, the composite z-score in test [14] was -1.37 (inactive); in test [20], -0.215.

As to `COC(=O)[C@H]1N=C(c2ccc(OCCCO)cc2)O[C@H]1c1ccccc1N=[N+]=[N-]`, the z-score was -0.206 in test [1]; 0.323 in test [2]; -0.151 in test [3]; -0.862 in [4]; -1.44 in test [5]; -0.434 in test [6]. For the same molecule, the z-score in test [7] is -0.419 (inactive); in test [8] it was -0.739; in test [9] it was 0.567; in test [10], -0.15 (inactive); in [11], 0.249; in test [12] it was -3.93 (inactive). The z-score was -0.971 (inactive) in test [13]; 1.43 (inactive) in test [15]; 0.682 (inactive) in test [16]; 0.584 (inactive) in test [17]; -0.711 (inactive) in [18]; 0.464 in test [19]. Besides, the results for the composite z-score in test [14] and in test [20] were 0.556 (inactive) and -0.141, respectively.

As to `COCCOC(=O)N1C(=O)[C@@]2(c3cc(C#CCC(C(=O)OC)C(=O)OC)ccc31)[C@H](c1ccc(O)cc1)N1[C@H](c3ccccc3)[C@H](c3ccccc3)OC(=O)[C@H]1[C@@H]2C(=O)N1CCc2cc(OC)c(OC)cc2C1`, the z-score was 0.393 in test [1]; 0.632 in test [2]; 0.806 in [3]; -0.243 in test [4]; -3.34 in test [5]; 0.763 in [6]. Also, the z-score in [7] is -0.291 (inactive); in test [8], -1.15; in test [9], 0.22; in test [10] it was 0.742 (inactive); in test [11], -0.347; in test [12], -0.672 (inactive). Also, the z-score in [13] is 0.222 (inactive); in [15], 0.008 (inactive); in test [16] it was 0.494 (inactive); in [17] it was 0.109 (inactive); in test [18], 0.588 (inactive); in [19], -0.92. In addition, the composite z-score was -0.118 (inactive) in [14] and -0.0233 in [20].

With `O=C1N(Cc2ccccc2)Cc2ccccc2C[C@@]12COC(c1ccc(OCCCO)cc1)=N2`, the z-score in [1] was -1.62; in test [2], 1.06; in test [3], 0.325; in test [4] it was -3.63; in [5] it was -4.39; in test [6] it was -0.641. Moreover, the z-score was 0.172 (inactive) in [7]; -1.18 in test [8]; -1.91 in [9]; -2.8 (inactive) in test [10]; 0.775 in test [11]; 0.842 (inactive) in [12]. Besides, the z-score in test [13] is -8.43 (active); in [15], -0.289 (inactive); in test [16], 4.69 (inactive); in [17] it was 1.42 (inactive); in test [18], 0.0613 (inactive); in test [19] it was -2.81. Moreover, the composite z-score in test [14] was 0.719 (inactive); in test [20], -0.124.

As to `CCOC(=O)C=C1C[C@@H](c2cccc([N+](=O)[O-])c2)O[C@@H](c2cccc([N+](=O)[O-])c2)O1`, the z-score was -0.865 in [1]; -0.477 in test [2]; 0.177 in [3]; -0.71 in test [4]; -0.588 in test [5]; 3.97 in test [6]. For the same molecule, the z-score in test [7] is 0.94 (inactive); in test [8], 0.779; in test [9] it was -0.351; in test [10] it was 1.44 (inactive); in test [11] it was 0.151; in test [12], 2.03 (inactive). Besides, the z-score in test [13] is 0.226 (inactive); in test [15], 0.285 (inactive); in [16], 1.79 (inactive); in test [17], -0.402 (inactive); in test [18], 0.335 (inactive); in [19], -0.969. The composite z-score was 0.917 (inactive) in test [14] and 0.127 in test [20].

In the case of `C=CC[C@]1(C(=O)NCCN2CCOCC2)N=C(c2ccc(OCCCO)cc2)O[C@H]1c1ccccc1`, the z-score was -0.139 in [1]; -0.0761 in test [2]; -0.0656 in [3]; -0.736 in test [4]; 0.0634 in test [5]; -0.607 in test [6]. For the same molecule, the z-score in test [7] was -0.442 (inactive); in [8] it was -0.176; in test [9] it was -0.255; in test [10] it was 1.63 (inactive); in test [11], 0.543; in test [12], -0.916 (inactive). Besides, the z-score in test [13] was 0.635 (inactive); in [15], 0.509 (inactive); in [16], -0.548 (inactive); in test [17] it was -0.0082 (inactive); in test [18], -0.864 (inactive); in [19] it was 0.749. The composite z-score in test [14] was 0.507 (inactive); in [20] it was -0.0351.

For the molecule `CCOC(=O)C1=C[C@@H](C(C)(C)C)N(S(=O)(=O)c2ccc(C)cc2)[C@H]1c1ccc(OC)cc1`, the z-score in test [1] is 0.279; in [2] it was -0.276; in test [3], -0.778; in test [4] it was -1.04; in test [5] it was -1.23; in test [6], 4.09. In addition, the z-score was -0.305 (inactive) in [7]; -0.589 in test [8]; -0.676 in test [9]; 2.62 (inactive) in [10]; -0.294 in test [11]; 1.9 (inactive) in test [12]. In addition, the z-score in [13] is -0.0789 (inactive); in [15], -0.473 (inactive); in test [16] it was 1.88 (inactive); in test [17], 0.33 (inactive); in test [18] it was -0.27 (inactive); in test [19], -1.23. The figures for the composite z-score in test [14] and in [20] were -0.0972 (inactive) and -0.149, respectively.

Turning to `CCCC[C@@H](O)C1=C(C)Cn2c(=O)n(-c3ccccc3)c(=O)n2[C@H]1CO`, the z-score was 1.38 in test [1]; 0.345 in [2]; 0.108 in test [3]; 0.548 in [4]; 0.617 in [5]; 0.372 in test [6]. The z-score in [7] was 0.276 (inactive); in [8] it was -0.347; in [9], -0.804; in [10] it was -1.16 (inactive); in test [11], -0.256; in [12] it was -1.82 (inactive). For the same molecule, the z-score in test [13] is -0.0268 (inactive); in [15], 0.413 (inactive); in test [16], -1.88 (inactive); in test [17], 0.514 (inactive); in [18], 0.715 (inactive); in test [19], -0.0486. Also, the composite z-score in test [14] was -1.06 (inactive); in [20], -0.249.
